Screening results: PubChem, NMMLSC
This is a sample that favours compounds with a hit; in the whole collection about 0.38% have one here.
Rac1 mut GTP: modulators of GTP binding to human Rac1 activated mutant | GST-Rac1 activated beads, fluorescent GTP binding, flow cytometry; actives lie on both sides; 100% means binding = to untreated wells | percent activity (GTP binding), % at 10 µM | 0.11% of 190,000 active | AID 764;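 active = GTP binding at least 20 percentage points away from the 100% baseline, in either direction, so actives lie on both sides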
Cdc42 wt: human Cdc42 wildtype GTP binding change, either direction | GST-Cdc42 beads, Bodipy-GTP binding, flow cytometry; actives lie on both sides | 0.2% of 190,000 active | P60953 | percent activity (GTP binding), % at 10 µM;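 active = percent activity GTP binding at least 20 points away from the 100% baseline, either down as inhibitor or up as activator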;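 also: median bead fluorescence of bound Bodipy-FL-GTP at 100 nM; below 100% means less GTP binding so inhibitor and above means activator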
Target sequence (P60953 whole entry, looked up): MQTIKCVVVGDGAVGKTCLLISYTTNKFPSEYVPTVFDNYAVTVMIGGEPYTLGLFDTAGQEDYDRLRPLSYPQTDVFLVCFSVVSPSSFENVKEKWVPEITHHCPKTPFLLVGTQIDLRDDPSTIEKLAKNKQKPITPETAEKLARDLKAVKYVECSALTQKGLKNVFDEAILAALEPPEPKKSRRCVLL
HRas wt GTP bind: modulators of GTP binding to human HRas wildtype. P01112. GST-Ras wt beads, Bodipy-FL-GTP binding, flow cytometry; actives lie on both sides. GTP binding activity, % at 10 µM. 0.14% of 190,000 active. AID 759;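 active = GTP binding activity at least 20% away from the 100% baseline, either lowered as inhibitor or raised as activator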
Target sequence (P01112 whole entry, looked up): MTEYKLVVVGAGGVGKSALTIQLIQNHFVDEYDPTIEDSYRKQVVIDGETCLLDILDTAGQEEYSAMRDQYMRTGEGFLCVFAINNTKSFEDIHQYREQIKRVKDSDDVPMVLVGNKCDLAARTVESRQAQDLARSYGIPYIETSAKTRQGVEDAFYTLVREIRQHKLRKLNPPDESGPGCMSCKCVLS
Rab7 wt GTP bind: alters GTP binding to wildtype dog Rab7. GST-Rab7 beads, fluorescent GTP binding, flow cytometry; actives lie on both sides; untreated = 100%, excess cold GTP = 0%. GTP binding activity (percent of control), % at 10 µM. 0.055% of 190,000 active. AID 758;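 active = fluorescent GTP binding to Rab7 beads changed by at least 20 points from the 100% baseline, either direction, mostly lower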;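 also: median green fluorescence of bound Bodipy-FL-GTP per Rab7 bead population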
Rab2A wt mod: changes GTP binding to wildtype dog Rab2A, up or down; P61105; GST-Rab2 wt beads, Bodipy-GTP binding, flow cytometry; GTP binding activity, % at 10 µM; 0.19% of 190,000 active; AID 760;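 active = GTP binding activity at least 20 points away from 100%, either lowered or raised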
Rac1 wt GTP bind: alters GTP binding to wildtype human Rac1. GST-Rac1 beads, fluorescent GTP binding, flow cytometry; actives lie on both sides; 0 = cold GTP competed, 100 = untreated. 0.27% of 190,000 active. P63000. GTP binding activity (% of control), % at 10 µM;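 active = GTP binding activity at least 20 points away from the 100% control level, either lower or higher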
Large screens that a line does not name were inactive; [ ] = dose if it differs, or a comment.

Cc1nnc2ccc(-c3cccc(NC(=O)c4ccco4)c3)nn12	Rac1 mut GTP 75, Cdc42 wt 64, HRas wt GTP bind 65, Rab7 wt GTP bind 77, Rab2A wt mod 63, Rac1 wt GTP bind 56
CC(C)Cn1c(N)c(C(=O)CSc2nc3ccccc3c(=O)n2CCCN2CCOCC2)c(=O)n(C)c1=O	none
COc1cc(/C=N/Nc2ccc(F)cc2F)cc(OC)c1OC	none
COc1ccc(-c2c3c(nc4sc5c(=O)[nH]c(C)nc5c24)CCC3)cc1	Rab2A wt mod 76, Rac1 wt GTP bind 76
COc1cc2c(cc1OC)-c1cc(NC3CCCCCCC3)nc(=O)n1CC2	Cdc42 wt 77, HRas wt GTP bind 77
COc1cc(/C=N/NC(=O)C(Cc2c[nH]c3ccccc23)NC(=O)OCc2ccccc2)cc([N+](=O)[O-])c1O (centres undefined)	Rab2A wt mod 77, Rac1 wt GTP bind 78
O=[N+]([O-])c1cc(-c2ncccn2)c([N+](=O)[O-])s1	Rac1 mut GTP 76
CCCCN(CC)C(=S)Nc1ccc2nc(N3CCN(C)CC3)cc(C)c2c1	none
CCn1c(SCC(=O)O)nnc1-c1cc2c(C)nn(-c3ccccc3)c2s1	Rac1 wt GTP bind 79
COc1cccc2cc(C(=O)NNC(=O)c3ccc(Br)cc3)c(=O)oc12	none
Nc1c([N+](=O)[O-])c(=O)oc2ccccc12	none
O=C(CCNC(=O)c1ccco1)Nc1ccc(N2CCOCC2)cc1	none
CCCNC(=O)NC(=O)CSc1nncs1	none
Cc1ccc(-n2c(=O)[nH]c3c(oc4ccccc43)c2=O)cc1	Rac1 wt GTP bind 135[activator]
O=C(CCc1ccccn1)N1CCCC(CNS(=O)(=O)c2cccs2)C1 (centres undefined)	Rac1 mut GTP 53, Cdc42 wt 61, HRas wt GTP bind 60, Rab7 wt GTP bind 62, Rab2A wt mod 62, Rac1 wt GTP bind 54
NNC1=N[C@H]2CS(=O)(=O)C[C@H]2S1	none
CN1CCN(C(=O)CC2(CC(=O)O)CCCC2)CC1	none
CS(=O)(=O)N(Cc1ccccc1)c1ccc(C(=O)Nc2cccnc2)cc1	none
Cc1nn(-c2ccccc2)c2sc(-c3nnc(SCC(=O)O)o3)cc12	none
Cc1ccc([N+](=O)[O-])cc1-c1ccc(/C=C(\C#N)c2[nH]nc(N)c2C#N)o1	Rac1 wt GTP bind 79
COc1cc(C(=O)OCC(=O)Nc2ccc3c(c2)OC(F)(F)O3)ccc1OCc1c(C)noc1C	Rac1 mut GTP 37, Cdc42 wt 34, HRas wt GTP bind 43, Rab7 wt GTP bind 28, Rab2A wt mod 40, Rac1 wt GTP bind 39
Nc1c(S(=O)(=O)c2ccccc2)c2nc3ccccc3nc2n1/N=C/c1cccc(O)c1	Cdc42 wt 74, HRas wt GTP bind 73, Rab2A wt mod 70
Cc1cccc(/C=N/N(CCO)C2=NS(=O)(=O)c3ccccc32)c1	Rac1 wt GTP bind 68
Cc1ccc(-n2c(=O)cc(N3CCN(C(=O)c4ccco4)CC3)[nH]c2=O)cc1	Rac1 wt GTP bind 121[activator]
Nc1c(S(=O)(=O)c2ccccc2)c2nc3ccccc3nc2n1C1CC1	Rac1 wt GTP bind 78
COc1cc(NC(=O)COC(=O)/C=C/c2ccc(Cl)cc2Cl)cc(OC)c1	none
CCOC(=O)c1cc(C(=O)OCC)c(=O)[nH]c1C	none
CC(SC(=S)N(C)Cc1cccs1)C(=O)O (centres undefined)	Rac1 mut GTP 144.0[activator], Cdc42 wt 168.0[activator], HRas wt GTP bind 140.0[activator], Rab7 wt GTP bind 136.0[activator], Rab2A wt mod 140.0[activator], Rac1 wt GTP bind 196.0[activator]
O=C(O)CC/C(=C\c1cccc(NC(=O)c2ccccc2Cl)c1)c1nc2ccccc2s1	none
O=C(CN1C(=O)NC2(CCOc3ccccc32)C1=O)Nc1cccc(Cl)c1 (centres undefined)	none
CCCCCn1c(SCCc2ccccc2)nc2c1c(=O)[nH]c(=O)n2C	none
COc1ccc(/C=C2\N=C(SC)SC2=O)cc1OC	Rab7 wt GTP bind 64, Rab2A wt mod 77
OC(c1cccc(OCc2ccccc2)c1)c1nnc(-c2ccccc2)o1 (centres undefined)	none
Cc1ccc(Nc2cnn(C34CC5CC(CC(CC(=O)O)(C5)C3)C4)c(=O)c2Cl)c(Cl)c1	none
COc1ccc(NC(=O)COC(=O)c2ccc(OCc3c(C)noc3C)cc2)cc1OC	none
Cc1ccccc1-n1c(SCc2c(C)noc2C)nnc1-c1cccnc1	Rac1 wt GTP bind 132[activator]
Cc1ccccc1NC(=O)CN1C(=O)S/C(=C\c2ccc(-c3cc(C(=O)O)ccc3C)o2)C1=O	Cdc42 wt 79
Cc1ccccc1-c1nnc(-c2ccc(Cl)cc2)o1	none
COc1ccc(/C=N/NC(=O)c2ccncc2)cc1Cn1nc([N+](=O)[O-])c(Br)c1C	Cdc42 wt 65, HRas wt GTP bind 74, Rab2A wt mod 68, Rac1 wt GTP bind 76
C=CCOc1ccc2nnc(C)n2n1	none
CN1CCN(CCC(=O)N2c3ccccc3Sc3ccc(Cl)cc32)CC1	none
Cc1ccc(COc2ccsc2C(=O)NNC(N)=S)cc1	none
O=c1[nH]c(N/N=C\c2ccc3c(c2)OCO3)nc2ccccc12	Cdc42 wt 78, HRas wt GTP bind 80, Rab2A wt mod 77, Rac1 wt GTP bind 67
O=C(O)c1ccc(NS(=O)(=O)c2ccc3c(c2)C(=O)c2ccccc2C3=O)cc1	Rac1 wt GTP bind 72
CC(=O)Nc1ccc(C(=O)OCC(=O)NCc2ccc(Cl)cc2)cc1	none
Cc1ccccc1NC(=O)C1CCCN1S(=O)(=O)c1cccc2cccnc12 (centres undefined)	Rac1 wt GTP bind 128[activator]
CCCc1cc(NCc2ccccn2)n2c(nc3ccccc32)c1C#N	Rac1 wt GTP bind 75
COc1ccc(-c2cc(=O)c(C(=O)c3ccc(C)cc3)n[nH]2)cc1	Rac1 wt GTP bind 121[activator]
COC(=O)COc1ccc(/C=N/NC(=O)c2ccc(N(Cc3ccccc3)S(C)(=O)=O)cc2)cc1	Rab2A wt mod 76, Rac1 wt GTP bind 76
CCOc1ccccc1C(=O)Nc1cccc(-c2ccc3nncn3n2)c1	Cdc42 wt 73, HRas wt GTP bind 78, Rab2A wt mod 75, Rac1 wt GTP bind 73
CCOc1ccc(Oc2ccc(Cl)cc2N)cc1	none
